The values that follow come from PubChem BioAssay (EPA / NIEHS).

The source made the active and inactive calls. The calls were made as follows: active = hit-call score of the fitted dose curve at least 0.9, where 1 is the maximum; inactive = score below 0.9.

Assay [1] deals with Transcription factor E2F1 (Homo sapiens) (UniProt Q01094). As to the kind of experiment: ATG_E2F_CIS: Attagene CIS-FACTORIAL HepG2 Assay for human E2F Transcription Factor 1 (AID 2282935). The note with it: HepG2 Attagene cis-reporter, E2F reporter RNA transcripts; actives raise or lower the signal. The gist of the method: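 Cis-element reporter mRNA induction in transiently transfected HepG2, 24 h exposure. Activity fitted in both directions relative to DMSO negative control.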

Assay [2] is described as follows: ATG_E_Box_CIS: Attagene CIS-FACTORIAL HepG2 Assay for human Enhancer Box (E-box) (AID 2282936). The note with it: HepG2 E-box cis-reporter transcription, actives raise or lower the signal. The gist of the method: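 Cells: HepG2 (human liver), transient MRTU transfection. Exposure 24 h. RNA → oligo(dT) RT → PCR → 6-FAM label → HpaI → CE. Activity fitted both directions relative to DMSO.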

Assay [3] in a line: ATG_M_61_CIS: Attagene CIS-FACTORIAL HepG2 Assay for M61 Transcription Factor (Internal Marker) (AID 2282937). The note with it: HepG2 Attagene CIS-FACTORIAL M61 internal marker reporter; actives raise or lower the signal. The method in brief: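 This endpoint serves as an internal background control within a multiplexed HepG2 cis-reporter panel. Cells are exposed for 24 h; reporter mRNA is amplified, fluorescently labelled and sized by capillary electrophoresis, with DMSO as negative control.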

A short description of assay [4]: ATG_EGR_CIS: Attagene CIS-FACTORIAL HepG2 Assay for human Early Growth Response 1 (EGR1) (AID 2282938). The following applies: HepG2 Attagene CIS-FACTORIAL EGR reporter mRNA; actives raise or lower the signal. The method in brief:
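HepG2, transient MRTU transfection (cis promoters), 24 h compound. RNA → RT (oligo-dT) → PCR → 6-FAM labelling → HpaI cut → CE fluorescence. Bidirectional fit, DMSO baseline.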

Assay [5] in a line: ATG_M_19_CIS: Attagene CIS-FACTORIAL HepG2 Assay for M19 Transcription Factor (Internal Marker) (AID 2282939). The following applies: HepG2 Attagene CIS-FACTORIAL M19 internal marker reporter; actives raise or lower the signal. The method in brief: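 HepG2, MRTU transient transfection, 24 h dosing. Total RNA → RT-PCR → 6-FAM primer extension → HpaI digest → CE fluorescence. Bidirectional curve fit, DMSO negative control.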

A short description of assay [6]: ATG_ERE_CIS: Attagene CIS-FACTORIAL HepG2 Assay for Estrogen Response Element (ERE) (AID 2282940). The note with it: HepG2 ERE cis-reporter, Attagene RNA transcript; actives raise or lower the signal. The gist of the method: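 After a 24 h chemical treatment, RNA from reporter-transfected HepG2 cells is reverse-transcribed, PCR-amplified and fluorescently labelled. Fragments separated by capillary electrophoresis give reporter signal; DMSO serves as negative control.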

Assay [7] is described as follows: ATG_Ets_CIS: Attagene CIS-FACTORIAL HepG2 Assay for human Erythroblast Transformation Specific (ETS) (AID 2282941). The note with it: HepG2 ETS cis-reporter transcription, actives raise or lower the signal. The method in brief:
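After transient cis-reporter transfection, HepG2 cells receive test chemical for 24 h. Reporter mRNA levels, measured by RT-PCR and capillary electrophoresis fluorescence, are analysed bidirectionally relative to the DMSO baseline.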

Assay [8] addresses Hepatocyte nuclear factor 3-beta (Homo sapiens) (UniProt Q9Y261). As to the kind of experiment: ATG_FoxA2_CIS: Attagene CIS-FACTORIAL HepG2 Assay for human Forkhead box A2 (FOXA2) (AID 2282942). The note with it: HepG2 cis-reporter transcription factor activity, 24 h; actives raise or lower the signal. The method in brief: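 Cells: HepG2, transient multiplex reporter transfection. Exposure 24 h. Detection: reporter-specific RT-PCR, fluorescent labelling, restriction digest, capillary electrophoresis. Analysis: bidirectional curve fit, DMSO as negative control.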

Assay [9] can be described thus: ATG_FoxO_CIS: Attagene CIS-FACTORIAL HepG2 Assay for human Forkhead box O (FoxO) (AID 2282943). The following applies: HepG2 Attagene cis-reporter, FoxO element, mRNA; actives raise or lower the signal. The gist of the method: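 HepG2, transient MRTU transfection (cis element, endogenous TFs). Dose 24 h. TriZol RNA → oligo(dT) RT → PCR → 6-FAM primer extension → HpaI cut → CE. Gain/loss vs DMSO.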

Assay [10] can be described thus: ATG_GATA_CIS: Attagene CIS-FACTORIAL HepG2 Assay for human GATA Binding Protein (AID 2282944). The note with it: HepG2 GATA cis-element reporter, Attagene multiplex mRNA; actives raise or lower the signal. The method in brief: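 Cells: HepG2, transiently transfected with cis-regulated reporter transcription units. Exposure: 24 h. Detection: RT-PCR plus capillary electrophoresis of FAM-labeled fragments. Analysis: bidirectional, DMSO as baseline.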

Hepatocyte nuclear factor 3-beta (Homo sapiens), sequence (Q9Y261 whole entry, looked up): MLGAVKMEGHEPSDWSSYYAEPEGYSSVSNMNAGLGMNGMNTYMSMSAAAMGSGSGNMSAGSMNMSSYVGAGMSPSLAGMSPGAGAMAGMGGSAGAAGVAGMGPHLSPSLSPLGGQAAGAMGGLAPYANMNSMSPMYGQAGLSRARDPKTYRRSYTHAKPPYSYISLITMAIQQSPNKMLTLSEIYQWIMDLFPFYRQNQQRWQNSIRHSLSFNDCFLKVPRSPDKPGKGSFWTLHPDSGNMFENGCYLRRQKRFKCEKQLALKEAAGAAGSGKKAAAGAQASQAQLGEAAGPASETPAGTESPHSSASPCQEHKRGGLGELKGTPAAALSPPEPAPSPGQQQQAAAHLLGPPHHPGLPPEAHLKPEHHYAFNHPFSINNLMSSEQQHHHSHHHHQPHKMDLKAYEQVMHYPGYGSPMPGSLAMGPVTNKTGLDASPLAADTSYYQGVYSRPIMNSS
Transcription factor E2F1 (Homo sapiens), sequence (Q01094 whole entry, looked up): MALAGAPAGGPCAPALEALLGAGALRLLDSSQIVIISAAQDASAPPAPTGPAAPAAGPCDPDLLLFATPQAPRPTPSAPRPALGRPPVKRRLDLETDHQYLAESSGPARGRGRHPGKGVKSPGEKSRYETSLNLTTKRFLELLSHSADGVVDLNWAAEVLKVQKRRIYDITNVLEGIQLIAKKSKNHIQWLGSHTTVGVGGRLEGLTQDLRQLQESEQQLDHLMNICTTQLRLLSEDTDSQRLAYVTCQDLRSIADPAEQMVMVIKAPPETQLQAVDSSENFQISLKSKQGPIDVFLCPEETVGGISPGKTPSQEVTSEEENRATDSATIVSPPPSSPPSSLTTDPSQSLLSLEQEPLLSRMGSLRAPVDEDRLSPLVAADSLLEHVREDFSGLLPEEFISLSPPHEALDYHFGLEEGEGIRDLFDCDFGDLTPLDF

Take `CC1=CC(C)C(C=O)C(C)C1` (stereo not given) (tested in a mixture with another compound): the call in [1], in [2], in [3], in [4], in assay [5] and in assay [6] was inactive. Also, the outcome in [7], in assay [8], in assay [9] and in assay [10] was inactive.

For the compound `O=C(O)c1cccc(Cl)n1`, the result in assay [1], in [2], in assay [3], in assay [4], in assay [5] and in assay [6] was inactive. The result in assay [7], in assay [8], in assay [9] and in assay [10] was inactive.

For `CC(C)(O)C(=O)c1ccc(OCCO)cc1`, the call in assay [1], in assay [2], in assay [3], in [4], in assay [5] and in assay [6] was inactive. The compound was called inactive in [7], in assay [8], in assay [9] and in assay [10].

As for `c1ccc2scnc2c1`, the call in [1], in assay [2], in assay [3], in [4], in [5] and in assay [6] was inactive. Moreover, the result in assay [7], in assay [8], in assay [9] and in assay [10] was inactive.

Turning to `O=C(O)c1cc2ccccc2cc1O`, the outcome in assay [1], in assay [2], in assay [3], in [4], in assay [5] and in assay [6] was inactive. Further, the result in assay [7], in assay [8], in assay [9] and in [10] was inactive.

A word on the AC50: it is the midpoint of the concentration-response curve, whichever way the signal moves. Regarding `CCC(=O)OC(C)(C)C1CC=C(C)CC1` (stereo not given), the outcome in [1], in assay [2], in assay [3], in assay [4], in assay [5] and in assay [7] was inactive. Also, the call in assay [8], in [9] and in assay [10] was inactive. In addition, in [6], the AC50 is 100 µM (active).

On to `O=C(O)C1=NN(c2ccc(S(=O)(=O)O)cc2)C(=O)C1`, for which the compound was called inactive in [1], in assay [2], in assay [3], in assay [4], in assay [5] and in assay [6]. Also, the outcome in [7], in assay [8], in assay [9] and in [10] was inactive.

Turning to `C=C(C)C(=O)OCCN(C)C`, the compound was called inactive in assay [1], in assay [2], in assay [3], in assay [4], in assay [5] and in assay [6]. The compound was called inactive in [7], in [8], in [9] and in [10].

Consider `Cc1cc(N)n(-c2ccccc2)n1`, for which the compound was classed as inactive in assay [1], in assay [2], in assay [3], in [4], in assay [5] and in assay [6]. Also, the result in [7], in assay [8], in assay [9] and in assay [10] was inactive.

In the case of `Nc1ccn([C@H]2CC[C@@H](CO)O2)c(=O)n1`, the result in assay [1], in assay [2], in assay [3], in assay [4], in assay [5] and in assay [6] was inactive. For the same compound, the call in assay [7], in assay [8], in [9] and in assay [10] was inactive.

As for `C1CCCNCC1`, the call in assay [1], in assay [2], in assay [3], in assay [4], in assay [5] and in assay [6] was inactive. In addition, the result in assay [7], in assay [8], in assay [9] and in [10] was inactive.

For the compound `[Cu+]`, the result in [1], in assay [2], in [3], in assay [4], in [5] and in [6] was inactive. Also, the compound was called inactive in assay [7], in [8], in assay [9] and in assay [10].

Turning to `CCCCCCCCOC(=O)c1ccc(O)cc1`, the result in assay [1], in [2], in assay [3], in assay [4], in [5] and in assay [7] was inactive. Moreover, the compound was classed as inactive in assay [8], in assay [9] and in assay [10]. The AC50 in assay [6] was 5.12 µM (active).

As for `O=C1OCc2ccccc21`, the result in [1], in [2], in assay [3], in assay [4], in assay [5] and in [6] was inactive. In addition, the compound was called inactive in assay [7], in assay [8], in assay [9] and in [10].

Take `CC(O)COCC(C)O` (stereo not given): the compound was called inactive in assay [1], in [2], in [3], in assay [4], in assay [5] and in assay [6]. For the same compound, the result in assay [7], in assay [8], in assay [9] and in assay [10] was inactive.

In the case of `CC(C)(C)c1cc(CCC(=O)OCCSCCOC(=O)CCc2cc(C(C)(C)C)c(O)c(C(C)(C)C)c2)cc(C(C)(C)C)c1O`, the outcome in assay [1], in [2], in assay [3], in assay [4], in [5] and in [6] was inactive. In addition, the call in [7], in assay [8], in [9] and in assay [10] was inactive.

As to `NC(N)=S`, the compound was classed as inactive in [1], in assay [2], in assay [3], in assay [4], in assay [5] and in assay [6]. The call in [7], in assay [8], in assay [9] and in assay [10] was inactive.

For the compound `CC(C)(CO)CO`, the compound was called inactive in [1], in assay [2], in assay [3], in assay [4], in assay [5] and in assay [6]. The outcome in [7], in [8], in assay [9] and in [10] was inactive.
